Laboratory results published in PubChem BioAssay (NCATS).
Inconclusive results are not listed. Entries that show only a call come without a potency. Calls of active or inactive are those of the source. Calls follow the shape of the dose curve; as a rule, active = well fitted cell-killing curve with a large enough effect; inconclusive = small, poorly fitted or top-dose-only effect, or effect the other way; inactive = no such curve, though single readings can be large or run the other way.

assay: Quantitative High-Throughput drug screen in 47 multiple myeloma cell lines against the NCATS MIPE library collection: EJM_DSMZ cell viability assay (AID 1918926; also: nearly all actives have a fitted effect of over 30% in size); settings: EJM myeloma cell viability, CellTiter-Glo ATP, 48 h; series mostly up to 45.8 µM
Summary of the method: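 Myeloma cells (500 per well) were exposed to MIPE 4.0 compounds by pin transfer and incubated 48 hours at 37C, 5% CO2. Viability was read as ATP by CellTiter-Glo luminescence, normalised to DMSO (100%) and media-only (0%) wells.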
Potency is read from the fitted curve at half-maximal effect.

Row | SMILES | Potency
1 | Cc1cc(CS(=O)(=O)c2ccccc2)cc(OCc2ccc(CN3CCC[C@H]3CO)cc2)c1 | inactive
2 | CO[C@H]1/C=C\O[C@@]2(C)Oc3c(C)c(O)c4c(O)c(c(C=NN5CCN(C6CCCC6)CC5)c(O)c4c3C2=O)NC(=O)C(C)=CC=C[C@H](C)[C@H](O)[C@@H](C)[C@@H](O)[C@@H](C)[C@H](OC(C)=O)[C@H]1C | 0.833 µM (active)
3 | CC(C)(CO)[C@@H](O)C(=O)NCCC(=O)O | inactive
4 | CC1(C)[C@H]2CC[C@]3(C)[C@@H](C(=O)C=C4[C@@H]5C[C@@](C)(C(=O)O)CC[C@]5(C)CC[C@]43C)[C@@]2(C)CC[C@@H]1O | inactive
5 | COc1nccc(-c2c(-c3ccc(F)cc3)ncn2C2CCNCC2)n1 | inactive
6 | OC(c1cc(C(F)(F)F)nc2c(C(F)(F)F)cccc12)C1CCCCN1 (configuration not stated) | 18.7 µM (active)
7 | COc1cc(CNC(=O)CCCCC=CC(C)C)ccc1O | 10.5 µM (active)
8 | CCN(CC)CCCCNc1nc2cc(Cl)c(Cl)cc2nc1-c1ccc(-c2cccs2)s1 | 11.8 µM (active)
9 | CN1[C@H]2CC[C@H]1CC(OC(=O)c1c[nH]c3ccccc13)C2 (some centres not stated) | inactive
10 | CCCCOCCOc1nc(-c2ccc(C(=O)O)c(F)c2)sc1C | inactive
11 | COc1nc(C)cnc1NS(=O)(=O)c1cccnc1-c1ccc(-c2nnco2)cc1 | inactive
12 | CN(C)CC[C@H](CSc1ccccc1)Nc1ccc(S(=O)(=O)NC(=O)c2ccc(N3CCN(Cc4ccccc4-c4ccc(Cl)cc4)CC3)cc2)cc1[N+](=O)[O-] | 5.9 µM (active)
13 | CC[C@H](CC#N)OC(=O)N[C@@H](C)c1cccc(NC(=O)Nc2ccc(-c3cnco3)c(OC)c2)c1 | 11.8 µM (active)
14 | COc1cc(C=CC(=O)O)ccc1O | inactive
15 | COC(=O)Nc1ccc(-c2nc(N3CCOCC3)c3cnn(C4CCN(C(=O)OC)CC4)c3n2)cc1 | 6.62 µM (active)
16 | CN[C@@H](C)[C@H]1[C@H](O)C[C@@]2(C)[C@@H]3CC[C@H]4C(C)(C)[C@@H](NC)CC[C@@]45C[C@@]35CC[C@]12C | inactive

Row | SMILES | Potency
17 | O=C(CC12CC3CC(CC(C3)C1)C2)Nc1cccc2nc(NCCNCCO)ccc12 | 11.8 µM (active)
18 | N#Cc1ccc(Oc2ccc3c(c2)COB3O)cc1 | inactive
19 | O=C1Nc2ccc(I)cc2C1=Cc1cc(Br)c(O)c(Br)c1 | inactive
20 | NC1(C(=O)N[C@@H](CCO)c2ccc(Cl)cc2)CCN(c2ncnc3[nH]ccc23)CC1 | 10.5 µM (active)
21 | Cc1cn([C@@H]2C[C@@H](O)[C@H](CO)O2)c(=O)[nH]c1=O | inactive
22 | CC1=C(C(=O)Nc2cc3cn[nH]c3cc2F)C(c2ccc(C(F)(F)F)cc2)CC(=O)N1 (configuration not stated) | inactive
23 | CC(=O)NCCC(=O)N[C@@H](CCC(N)=O)C(=O)N[C@@H](CO)C(=O)N[C@@H](CCC(N)=O)C(=O)N[C@@H](CCC(N)=O)C(=O)N[C@H](C(=O)N[C@@H](Cc1ccccc1)C(=O)N[C@]1(C)CCCCCCC=CCCC[C@@](C)(C(=O)N[C@@H](CCC(N)=O)C(=O)N[C@@H](CC(N)=O)C(N)=O)NC(=O)[C@H](CC(C)C)NC(=O)[C@H](CC(C)C)NC(=O)[C@@H](CCCNC(=N)N)NC(=O)[C@H](Cc2c[nH]c3ccccc23)NC(=O)[C@H](CC(C)C)NC(=O)[C@H](CC(N)=O)NC1=O)[C@H](C)O | 18.7 µM (active)
24 | CS(=O)(=O)c1ccc(C2=C(c3ccccc3)C(=O)OC2)cc1 | inactive
25 | CCC(c1ccc(O)cc1)C(CC)c1ccc(O)cc1 (configuration not stated) | 0.935 µM (active)
26 | CN(C)CCOc1ccc(C(=C(CCCl)c2ccccc2)c2ccccc2)cc1 | 18.7 µM (active)
27 | CC(C)n1c(C=C[C@H](O)C[C@H](O)CC(=O)O)c(-c2ccc(F)cc2)c2ccccc21 | inactive
28 | CN[C@@H]1[C@@H](O)[C@@H](O[C@@H]2[C@@H](O)[C@H](O[C@H]3O[C@H](CN)[C@@H](O)[C@H](O)[C@@H]3O)[C@@H](N)C[C@@H]2NC(=O)[C@@H](O)CN)OC[C@]1(C)O | inactive
29 | CN1CC(=O)N2C(Cc3c([nH]c4ccccc34)[C@H]2c2ccc3c(c2)OCO3)C1=O (some centres not stated) | inactive
30 | CCCCC(C)(C)[C@H](O)C=C[C@H]1[C@H](O)CC(=O)[C@H]1CC=CCCCC(=O)O | 5.9 µM (active)
31 | CC(C)Oc1cc(Nc2nc(N[C@@H](C)c3ccc(F)cn3)ncc2Cl)[nH]n1 | 20.9 µM (active)
32 | COc1ccc(Cn2ccc3ccc(C(=O)NO)cc32)cc1 | 20.9 µM (active)
